PubChem BioAssay AID651789 (National Center for Advancing Translational Sciences (NCATS), 2012)
Inconclusive results are not listed. Unmarked numbers belong to inactive results. Calls of active or inactive are those of the source. Calls come from the whole dose curve; as a rule, active = well fitted inhibition curve with a large enough effect; inconclusive = small, poorly fitted or top-dose-only effect; inactive = no such curve, though single readings can be large or run the other way.

Experiment: Acumen qHTS Assay for Inhibitors of the mTORC1 Signaling Pathway in WT MEF Cells: Hit Validation; note: nearly all actives have a fitted effect of over 60% in size;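 for activity change, negative = inhibition: phospho-rpS6 Ser235/236 immunofluorescence normalised to propidium iodide cell stain; percent of cells above a cutoff set by 7.5 nM rapamycin treated wells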
Conditions: Acumen imaging; series mostly up to 37.3 µM; activity change, negative = inhibition: at the top concentration
Procedure, shortened: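 Read-out is immunofluorescent phospho-rpS6 (Ser235/236) normalised to PI-stained cell number, reported as % active cells using a 7.5 nM rapamycin threshold. Cells: WT or Tsc2-/-, p53-/- MEFs, compound-exposed 24 h at 37C; PI count also tracks viability.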
Potency is the fitted concentration of half-maximal effect.

Structure (SMILES) | activity change, negative = inhibition [%] | Potency
O=C(NCc1ccc(F)cc1)c1ccc2c(Cl)c3c(nc2c1)CCCC3 | 29.6 | 
Cc1cccc(CSCCNC(=O)CN(c2ccccc2)S(=O)(=O)N(C)C)c1 | -2.29 | 
Cc1ccc(NC(=O)Cn2cc(C(=O)C3CCCCC3)c3ccccc32)cc1 | 43 | 
O=C(NCc1ccc(Cl)cc1)C(=O)NCC(c1cccs1)S(=O)(=O)c1ccc(Cl)cc1 (stereo not drawn) | -6.18 | 
c1ccc(N2CCN(c3ncnc4[nH]ncc34)CC2)cc1 | -11.7 | 
CCS(=O)(=O)c1ccccc1C(=O)N(Cc1cccnc1)c1nc2cc(C)c(C)cc2s1 | -4.58 | 
CCOc1ccc(N(Cc2ccccc2)C(=O)c2nc(S(C)(=O)=O)ncc2Cl)cc1 |  | 2070 nM (active)
Cc1ccc(NC(=O)CSc2nc(-c3ccco3)cc(C(F)(F)F)n2)cc1C | -11.8 | 
